# HP1b chromo inh = inhibitors of HP1-beta chromodomain binding to methylated histone tails; AID 540317; Potency, µM (top dose mostly 114 µM), for the others: top-dose activity change, negative = inhibition, most hits filed as inhibitors; hit rate 0.56% among 390,000; AlphaScreen HP1-beta / biotin-H3K9me3 peptide binding; further: nearly all actives have a fitted effect of over 70% in size
# Target sequence (P83916 whole entry, looked up): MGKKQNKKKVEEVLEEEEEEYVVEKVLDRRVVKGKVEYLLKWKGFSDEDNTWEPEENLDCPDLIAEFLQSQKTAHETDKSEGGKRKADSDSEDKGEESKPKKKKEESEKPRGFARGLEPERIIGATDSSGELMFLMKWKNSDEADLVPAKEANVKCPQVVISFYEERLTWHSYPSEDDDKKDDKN
#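 HP1-beta protein (50 nM final) preincubated 30 min at room temperature with biotinylated H3(1-18)K9me3 peptide (50 nM) in PBS pH 7.4, 0.01% Tween-20, then compound added for 30 min. AlphaScreen streptavidin donor/nickel chelate acceptor beads (10 ug/mL final), 30 min dark, luminescence read.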
# L3MBTL1 block = inhibitors of human L3MBTL1 | AID 485360 | hit rate 0.66% among 230,000 | AlphaScreen L3MBTL1–H3K9me1 peptide binding | Q9Y468 | Potency, µM (series often up to 57.1 µM), without a hit: at the top dose activity, negative = inhibition, most hits filed as inhibitors; further: on the % scale 0 is the no-effect control and ±100 the full control effect; nearly all actives have a fitted effect of over 60% in size
#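 Displacement of a biotinylated histone H3(1-15) peptide monomethylated at Lys9 (75 nM) from L3MBTL1 (50 nM) was measured by AlphaScreen after a 30 min room-temperature compound incubation; cefsulodin titration served as intraplate control.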
# G9a inh = G9a (human) methyltransferase inhibition | Q96KQ7 | G9a H3K9 monomethylation, AlphaScreen, 2 h | Potency, µM (series often up to 102 µM), for inactives: at the highest dose activity, negative = inhibition, actives largely listed as inhibitors | hit rate 8.8% among 350,000; further: on the % scale 0 is the no-effect control and ±100 the full control effect; nearly all actives have a fitted effect of over 75% in size
# Target sequence (Q96KQ7 913-1193 limits assumed): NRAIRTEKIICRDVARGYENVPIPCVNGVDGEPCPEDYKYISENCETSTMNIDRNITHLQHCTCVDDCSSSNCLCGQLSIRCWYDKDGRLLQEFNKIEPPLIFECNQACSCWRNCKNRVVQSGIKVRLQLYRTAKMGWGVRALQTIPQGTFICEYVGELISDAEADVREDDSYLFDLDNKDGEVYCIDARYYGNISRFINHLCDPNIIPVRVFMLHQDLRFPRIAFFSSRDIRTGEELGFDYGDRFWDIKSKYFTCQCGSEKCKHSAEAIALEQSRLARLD
#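 G9a (20 nM) was preincubated 15 min with compound, then reacted 2 h at room temperature with 500 nM biotin-H3K9 peptide and 20 µM SAM. Monomethyl-H3K9 detected by AlphaScreen using anti-H3K9me1 antibody.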
# BAZ2B inh = blocks human BAZ2B; Q9UIF8; AlphaScreen BAZ2B-H3K14Ac peptide displacement; Potency, µM (highest dose often 114 µM), without a hit: at the highest dose activity change, negative = inhibition, most hits filed as inhibitors; hit rate 4.4% among 360,000; further: on the % scale 0 is the no-effect control and ±100 the full control effect; nearly all actives have a fitted effect of over 60% in size
#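 In this displacement format the biotinylated H3(5-23) peptide acetylated at Lys14 serves as ligand at 50 nM, with BAZ2B at 50 nM in PBS pH 7.4 containing 0.01% Tween-20. Donor and acceptor beads are 10 ug/mL final.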
# JMJD2A Tudor = JMJD2A Tudor domain (human) inhibition; hit rate 4.4% among 390,000; O75164; AID 504339; Potency, µM (top dose mostly 114 µM), without a hit: at the top dose activity change, negative = inhibition, most hits filed as inhibitors; AlphaScreen JMJD2A-Tudor / H3K4me3 peptide binding; further: on the % scale 0 is the no-effect control and ±100 the full control effect; nearly all actives have a fitted effect of over 50% in size
# Active calls of the source: *; ? = inconclusive; · = not tested or not shown; [ ] = another dose, or the depositor's remark. This is a sample that favours compounds with a hit; in the whole collection about 11% have one here. The call rests on the fitted dose curve; in most records, active means well fitted inhibition curve with a large enough effect; inconclusive means small, poorly fitted or top-dose-only effect; inactive means no such curve, though single readings can be large or run the other way. Potency means the concentration at half of the fitted maximal effect.
SMILES,HP1b chromo inh,L3MBTL1 block,G9a inh,BAZ2B inh,JMJD2A Tudor
Cc1ccccc1C(=O)/C=C1/c2ccccc2CC(C)(C)N1C,26%,-4%,34%[59 µM],50µM*,-26%
O=C(Nc1cc([N+](=O)[O-])ccc1N1CCCC1)c1ccco1,5%,0%,50µM*,-11%,-16%
CN1CCN(c2ccc(CNS(=O)(=O)Cc3ccc(Cl)cc3)cc2)CC1,34%,4.5µM*,?,9%,-16%
COc1ccc(OC)c(NC(=O)c2c(NCc3ccc(OC)c(OC)c3)sc3c2CCC(C)C3)c1 (configuration not stated),?,·,13µM*,?,50µM*
Nc1cccc2[nH]c(C(F)(F)F)nc12,?,?,28µM*,56µM*,?
C/C(=N/NS(=O)(=O)c1cc(C)ccc1C)c1ccc2c(c1)OCO2,23%,·,9%,-25%,-18%
COc1ccccc1CCNC(=O)CSc1ccc(-c2ccco2)nn1,47%,·,28µM*,50µM*,-17%
O=C(Nc1c(Cl)cccc1Cl)c1cc(-c2cccc(O)c2)on1,40%,·,-10%[59 µM],?,-17%
O=C(NCc1ccccc1Cl)c1ccc2c(=O)n(CCCN3CCCC3=O)c(=S)[nH]c2c1,22%,1%,-11%[59 µM],4%,-10%
COc1ccc(N2CCN(C(=O)c3cn(CC4CCCCC4)nn3)CC2)cc1,-10%,·,35µM*,?,?
N#CC1=C(N)Nc2nc3ccccc3n2C1c1ccc(Cl)cc1 (configuration not stated),23%,0%,0.63µM*,0%,-15%
O=C(Nc1ccc(OC(F)F)cc1)c1cc(S(=O)(=O)N2CCCCC2)ccc1N1CCOCC1,29%,28%,16µM*,28%,-2%
CCCC1=Nc2cc(C(=O)N3CCC(C)CC3)ccc2Sc2ccc(C)cc21,27%,·,11%[59 µM],12%,-20%
CCN(C(=O)C1CCCN(S(=O)(=O)c2c(C)noc2/C=C/N(C)C)C1)c1cccc(C)c1 (configuration not stated),10%,·,-27%[59 µM],-34%,?
Cc1cc(C)nc(SCc2nc3nc(C)cc(C)n3c2Br)n1,24%,3%,50µM*,-19%,-9%
CC1=C(C(=O)NCc2ccc(Cl)cc2)C2(CCC(C)CC2)OC1=O (configuration not stated),42%,·,2%,4%,-7%
Fc1ccc(C2=Nn3c(Cc4ccccc4)nnc3SC2)cc1,27%,-3%,4%,0%,-13%
CCCn1c2ccc(C)cc2c2nnc(SCCN3CCCCC3)nc21,38%,·,8.9µM*,-3%,-22%
COc1ccc(-c2nn3c(C4CCCCC4)nnc3s2)cc1OC,?,20%,10µM*,23%,-20%
O=C(NC1CCCCC1)c1csnn1,35%,·,·,·,-6%
Cc1[nH]c2ccccc2c1CN1CCC(Cc2ccccc2)CC1,?,1%,14µM*,45µM*,0.79µM*
CCC(=O)N(C1=C(NC)C(=O)c2ccccc2C1=O)C(C)C,3%,·,-40%,-25%,-17%
COc1ccc(NCc2cc3cc(OC)ccc3[nH]c2=O)cc1,?,-10%,?,-12%,?
CCOC(=O)C1=C(C)NC2=C(C(=O)c3ccccc32)C1c1cccc2ccccc12 (configuration not stated),?,·,-36%[12.7 µM],35µM*,20µM*
COC(=O)c1ccc(CN(Cc2ccc(OC)c(OC)c2)S(=O)(=O)c2ccc(F)c(C(=O)Nc3cc(C)ccc3C)c2)cc1,35%,·,-21%[59 µM],-9%,-11%
SMILES,HP1b chromo inh,L3MBTL1 block,G9a inh,BAZ2B inh,JMJD2A Tudor
CCN(c1ccccc1)S(=O)(=O)c1ccc(F)c(C(=O)Nc2ccc(C)cc2)c1,18%,·,4%[59 µM],5%,0%
O=C(CSc1nc(-c2cccs2)nc2cc(=O)[nH]n12)Nc1cccc(C(F)(F)F)c1,33%,·,53%[59 µM],50µM*,-19%
CCC(=O)c1ccc(OCC(=O)N2CCc3cc(OC)c(OC)cc3C2)cc1,40%,-4%,-35%[12.7 µM],9%,-14%
COc1ccc(NC(=O)CN(C)C(=O)c2cc(-c3ccc(Cl)cc3)nc3ccccc23)cc1,18%,-6%,?,-22%,-28%
Cc1ccc(C)c(CN2C(=O)c3ccccc3S(=O)c3ccc(C(=O)N4CCCCC4)cc32)c1 (configuration not stated),14%,·,-26%[59 µM],-30%,-32%
O=c1cc(-c2ccccc2)oc2cc(O)c(O)c(O)c12,-10%,16µM*,·,·,?
CC(=O)Nc1ccc(NS(=O)(=O)c2ccc3ccccc3c2)cc1,-9%,·,-3%[12.7 µM],-6%,28µM*
CC(C)S(=O)(=O)C/C(N)=N/OC(=O)c1cc(Cl)cc(Cl)c1,32%,-2%,27%,18%,3%
Cc1ccc(C(=O)c2sc(Nc3ccccc3)c(S(=O)(=O)c3ccccc3)c2N)c(C)c1,2%[57 µM],·,-30%[59 µM],-31%,?
O=C(Nc1ccc2nc(SCCOc3ccccc3)sc2c1)c1cccs1,65%,·,17%[59 µM],0%,-8%
CC(C)c1cc(CNC(=O)c2ccc(OC3CCN(Cc4ccccn4)CC3)cc2)on1,2%,·,?,56µM*,45µM*
CCc1cccc2c(C(=O)COC(=O)/C=C/c3ccc(O)c(OC)c3)c[nH]c12,2%,-14%,45µM*,-10%,-32%
CCN1CCc2nc(NC(=O)c3ccccc3)sc2C1,25%,·,?,-18%,-16%
CC(=O)C1=C(O)C(=O)N(c2ccc(S(=O)(=O)Nc3nccs3)cc2)C1c1ccc(F)cc1 (configuration not stated),3%,-10%,56µM*,-29%,-16%
C/C(=N\NC(=O)c1cccc(S(=O)(=O)N2CCCC2)c1)c1cccs1,-10%,2%,31%,-17%,56µM*
CC(C)(NO)/C(=N\O)c1ccc(Cl)cc1,-8%,2%,10µM*,56µM*,40µM*
CCc1ccc(OCC(=O)NN2Cc3ccccc3C2=N)cc1,20%,3%,45µM*,-13%,1%
CCOC(=O)c1sc(=S)n(-c2ccc(F)c(F)c2)c1N,-39%,-5%,?,4%,?
CCN=C1S/C(=C\c2ccc(Sc3ccc(Cl)cc3)o2)C(=O)N1CC,163%,6%,148%,27%,46%
CC(=O)Nc1ccc(N/C(C)=C/C(=O)c2cccnc2)cc1,29%,-6%,-3%[59 µM],-8%,-3%
Cc1ccc(CN2CCNC(=O)C2CC(=O)O)o1 (configuration not stated),46%,6%,50µM*,11%,-14%
CSc1ccccc1C(=O)NC1CCCc2ccccc21 (configuration not stated),9%,·,3%,0%,-9%
O=C(CC1N=C2c3ccccc3N=C(SCc3cccc(Cl)c3)N2C1=O)NC1CCCCC1 (configuration not stated),38%,·,-1%[59 µM],-1%,-20%
N#Cc1c(-c2ccccc2)cc(-c2ccccc2)nc1SCC(=O)NCC(=O)O,-10%,8%,45µM*,-15%,-12%
C/C(O)=C(/C#N)c1nc2ccccc2[nH]1,34%,0%,10µM*,?,-29%
Cc1ccc(OC(=O)c2cccc([N+](=O)[O-])c2)c(-n2nc3ccccc3n2)c1,17%,13%,21%[59 µM],-6%,-19%
CCCNC(=O)c1c(C)nn(-c2cccc(C)c2)c1-n1cccc1,43%,·,6%[59 µM],-1%,24%
CCOC(=O)c1c(NC(=O)Nc2ccc(F)cc2)sc(C(=O)N(C)C)c1C,15%,·,-8%[59 µM],1%,-11%
